# In the supplement of paper PMC8728848:
# The entries come from a sample that favours the strongest signals as a whole.
# B1: Siglec-9 (Homo sapiens), Q9Y336 (protein)
# chain: MLLLLLPLLWGRERAEGQTSKLLTMQSSVTVQEGLCVHVPCSFSYPSHGWIYPGPVVHGYWFREGANTDQDAPVATNNPARAVWEETRDRFHLLGDPHTKNCTLSIRDARRSDAGRYFFRMEKGSIKWNYKHHRLSVNVTALTHRPNILIPGTLESGCPQNLTCSVPWACEQGTPPMISWIGTSVSPLDPSTTRSSVLTLIPQPQDHGTSLTCQVTFPGASVTTNKTVHLNVSYPPQNLTMTVFQGDGTVSTVLGNGSSLSLPEGQSLRLVCAVDAVDSNPPARLSLSWRGLTLCPSQPSNPGVLELPWVHLRDAAEFTCRAQNPLGSQQVYLNVSLQSKATSGVTQGVVGGAGATALVFLSFCVIFVVVRSCRKKSARPAAGVGDTGIEDANAVRGSASQGPLTEPWAEDSPPDQPPPASARSSVGEGELQYASLSFQMVKPWDSRGQEATDTEYSEIKIHR
# Key:
# Experiment in all cases: glycan array binding signal (z-score within array); higher = stronger binding
# Details in all cases: glycan notation: IUPAC condensed, linker removed
# Fuc(a1-2)Gal = molecular target: Fuc(a1-2)Gal
# Procedure, shortened: (§1)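 Glycan array data were curated from 3228 arrays in the Consortium for Functional Glycomics database and kept only where the protein sequence was available. Glycan names were converted to IUPAC-condensed notation, and columns mapping to the same glycan were averaged. The binding signal is a within-array Z-score, averaged across arrays of the same protein sequence at different concentrations or buffers and across linkers. Negative Z-scores can be read as non-binding.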
# [1] = molecular target: Fuc(a1-2)Gal(b1-4)[Fuc(a1-3)]GlcNAc
# Procedure, shortened: as §1
# [2] = molecular target: Fuc(a1-2)Gal(b1-4)[Fuc(a1-3)]GlcNAc(b1-2)Man(a1-3)[Fuc(a1-2)Gal(b1-4)[Fuc(a1-3)]GlcNAc(b1-2)Man(a1-6)]Man(b1-4)GlcNAc(b1-4)[Fuc(a1-6)]GlcNAc
# Procedure, shortened: as §1
# Fuc(a1-2)[Gal(a1-3)]Gal = molecular target: Fuc(a1-2)[Gal(a1-3)]Gal
# Procedure, shortened: as §1
# [3] = molecular target: Fuc(a1-2)[Gal(a1-3)]Gal(b1-4)[Fuc(a1-3)]GlcNAc(b1-3)GalNAc
# Procedure, shortened: as §1
# [4] = molecular target: Fuc(a1-2)[GalNAc(a1-3)]Gal(b1-3)GalNAc(b1-3)Gal(a1-4)Gal(b1-4)Glc
# Procedure, shortened: as §1
# Fuc(a1-3)GlcNAc = molecular target: Fuc(a1-3)GlcNAc
# Procedure, shortened: as §1
# [5] = molecular target: Fuc(a1-3)[Gal(b1-4)]GlcNAc(b1-3)Gal(b1-4)[Fuc(a1-3)]GlcNAc
# Procedure, shortened: as §1
# [6] = molecular target: Fuc(a1-3)[Gal(b1-4)]GlcNAc(b1-6)GalNAc
# Procedure, shortened: as §1
# [7] = molecular target: Fuc(a1-3)[Gal(b1-4)]GlcNAc6S
# Procedure, shortened: as §1
# [8] = molecular target: Fuc(a1-3)[Gal3S(b1-4)]GlcNAc6S
# Procedure, shortened: as §1
# [9] = molecular target: Gal(b1-3)GalNAc(a1-3)[Fuc(a1-2)]Gal(b1-4)Glc
# Procedure, shortened: as §1
# [10] = molecular target: Gal(b1-3)GlcNAc(b1-3)Gal(b1-4)GlcNAc(b1-6)[Gal(b1-3)GlcNAc(b1-3)]Gal(b1-4)Glc
# Procedure, shortened: as §1
# [11] = molecular target: Gal(b1-3)[Neu5Ac(a2-6)]GalNAc
# Procedure, shortened: as §1
# Gal(b1-4)GlcNAc = molecular target: Gal(b1-4)GlcNAc
# Procedure, shortened: as §1
# [12] = molecular target: Gal(b1-4)GlcNAc(b1-2)Man(a1-3)[Gal(b1-4)GlcNAc(b1-2)Man(a1-6)][Gal(b1-4)GlcNAc(b1-4)]Man(b1-4)GlcNAc(b1-4)[Fuc(a1-6)]GlcNAc
# Procedure, shortened: as §1
# [13] = molecular target: Gal(b1-4)GlcNAc(b1-2)Man(a1-6)Man(b1-4)GlcNAc(b1-4)GlcNAc
# Procedure, shortened: as §1
# [14] = molecular target: Gal(b1-4)GlcNAc(b1-3)Gal(b1-4)GlcNAc(b1-3)GalNAc
# Procedure, shortened: as §1
# Gal(b1-4)GlcNAc6P = molecular target: Gal(b1-4)GlcNAc6P
# Procedure, shortened: as §1
# Gal4S(b1-4)GlcNAc = molecular target: Gal4S(b1-4)GlcNAc
# Procedure, shortened: as §1
# [15] = molecular target: GlcNAc(b1-3)Gal(b1-4)GlcNAc(b1-2)Man(a1-3)[GlcNAc(b1-3)Gal(b1-4)GlcNAc(b1-2)Man(a1-6)]Man(b1-4)GlcNAc(b1-4)GlcNAc
# Procedure, shortened: as §1
# GlcNAc(b1-3)GalNAc = molecular target: GlcNAc(b1-3)GalNAc
# Procedure, shortened: as §1
# [16] = molecular target: GlcNAc(b1-3)[GlcNAc(b1-6)]Gal(b1-4)GlcNAc
# Procedure, shortened: as §1
# [17] = molecular target: GlcNAc(b1-4)Gal(b1-4)GlcNAc
# Procedure, shortened: as §1
# [18] = molecular target: GlcNAc(b1-4)[GlcNAc(b1-6)]GalNAc
# Procedure, shortened: as §1
# [19] = molecular target: GlcNAc(b1-6)Gal(b1-4)GlcNAc
# Procedure, shortened: as §1
# [20] = molecular target: Man(a1-2)Man(a1-3)[Man(a1-2)Man(a1-6)]Man(a1-6)[Man(a1-2)Man(a1-2)Man(a1-3)]Man
# Procedure, shortened: as §1
# [21] = molecular target: Man(a1-3)[Man(a1-6)]Man(a1-6)[Man(a1-3)]Man(b1-4)GlcNAc(b1-4)GlcNAc
# Procedure, shortened: as §1
# [22] = molecular target: Neu5Ac(a2-3)Gal(b1-3)GalNAc6S
# Procedure, shortened: as §1
# [23] = molecular target: Neu5Ac(a2-3)Gal(b1-3)GlcNAc(b1-6)GalNAc
# Procedure, shortened: as §1
# [24] = molecular target: Neu5Ac(a2-3)Gal(b1-3)]Neu5Ac(a2-3)Gal(b1-4)]GlcNAc
# Procedure, shortened: as §1
# Neu5Ac(a2-3)Gal(b1-4)Glc = molecular target: Neu5Ac(a2-3)Gal(b1-4)Glc
# Procedure, shortened: as §1
# [25] = molecular target: Neu5Ac(a2-3)Gal(b1-4)GlcNAc(b1-3)Gal(b1-4)GlcNAc(b1-3)[Neu5Ac(a2-3)Gal(b1-4)GlcNAc(b1-3)Gal(b1-4)GlcNAc(b1-6)]GalNAc
# Procedure, shortened: as §1
# [26] = molecular target: Neu5Ac(a2-3)Gal(b1-4)GlcNAc6S
# Procedure, shortened: as §1
# [27] = molecular target: Neu5Ac(a2-3)Gal(b1-4)[Fuc(a1-3)]GlcNAc
# Procedure, shortened: as §1
# [28] = molecular target: Neu5Ac(a2-3)Gal(b1-4)[Fuc(a1-3)]GlcNAc(b1-2)Man
# Procedure, shortened: as §1
# [29] = molecular target: Neu5Ac(a2-3)Gal(b1-4)[Fuc(a1-3)]GlcNAc6S
# Procedure, shortened: as §1
# [30] = molecular target: Neu5Ac(a2-6)Gal(b1-4)GlcNAc(b1-3)Gal(b1-4)GlcNAc(b1-3)Gal(b1-4)GlcNAc(b1-2)Man(a1-3)[Neu5Ac(a2-6)Gal(b1-4)GlcNAc(b1-3)Gal(b1-4)GlcNAc(b1-3)Gal(b1-4)GlcNAc(b1-2)Man(a1-6)]GalNAc
# Procedure, shortened: as §1
# [31] = molecular target: Neu5Ac(a2-6)Gal(b1-4)GlcNAc6S
# Procedure, shortened: as §1
# [32] = molecular target: Neu5Ac(a2-8)Neu5Ac(a2-3)Gal(b1-4)GlcNAc
# Procedure, shortened: as §1
# [33] = molecular target: Neu5Ac(a2-8)Neu5Ac(a2-3)[Gal(b1-3)GalNAc(b1-4)]Gal(b1-4)Glc
# Procedure, shortened: as §1
# [34] = molecular target: Neu5Gc(a2-3)Gal(b1-3)GlcNAc
# Procedure, shortened: as §1
# [35] = molecular target: Neu5Gc(a2-3)Gal(b1-4)[Fuc(a1-3)]GlcNAc
# Procedure, shortened: as §1
# [36] = molecular target: Neu5Gc(a2-8)Neu5Gc(a2-3)Gal(b1-4)GlcNAc(b1-3)Gal(b1-4)GlcNAc
# Procedure, shortened: as §1
binder,measurement,setting,value
B1,glycan array binding signal (z-score),Fuc(a1-2)Gal,-0.211
same,glycan array binding signal (z-score),[1],-0.153
same,glycan array binding signal (z-score),[2],-0.277
same,glycan array binding signal (z-score),Fuc(a1-2)[Gal(a1-3)]Gal,-0.193
same,glycan array binding signal (z-score),[3],-0.269
same,glycan array binding signal (z-score),[4],-0.125
same,glycan array binding signal (z-score),Fuc(a1-3)GlcNAc,-0.293
same,glycan array binding signal (z-score),[5],0.166
same,glycan array binding signal (z-score),[6],-0.063
same,glycan array binding signal (z-score),[7],3.1
same,glycan array binding signal (z-score),[8],-0.041
same,glycan array binding signal (z-score),[9],-0.434
same,glycan array binding signal (z-score),[10],-0.039
same,glycan array binding signal (z-score),[11],-0.173
same,glycan array binding signal (z-score),Gal(b1-4)GlcNAc,-0.244
same,glycan array binding signal (z-score),[12],-0.418
same,glycan array binding signal (z-score),[13],-0.333
same,glycan array binding signal (z-score),[14],-0.054
same,glycan array binding signal (z-score),Gal(b1-4)GlcNAc6P,-0.074
same,glycan array binding signal (z-score),Gal4S(b1-4)GlcNAc,-0.304
same,glycan array binding signal (z-score),[15],-0.042
same,glycan array binding signal (z-score),GlcNAc(b1-3)GalNAc,-0.152
same,glycan array binding signal (z-score),[16],-0.322
same,glycan array binding signal (z-score),[17],0.012
same,glycan array binding signal (z-score),[18],-0.132
same,glycan array binding signal (z-score),[19],-0.081
same,glycan array binding signal (z-score),[20],-0.055
same,glycan array binding signal (z-score),[21],-0.007
same,glycan array binding signal (z-score),[22],1.05
same,glycan array binding signal (z-score),[23],0.961
same,glycan array binding signal (z-score),[24],1.76
same,glycan array binding signal (z-score),Neu5Ac(a2-3)Gal(b1-4)Glc,1.09
same,glycan array binding signal (z-score),[25],-0.187
same,glycan array binding signal (z-score),[26],2.21
same,glycan array binding signal (z-score),[27],1.14
same,glycan array binding signal (z-score),[28],14.8
same,glycan array binding signal (z-score),[29],16.8
same,glycan array binding signal (z-score),[30],0.878
same,glycan array binding signal (z-score),[31],1.58
same,glycan array binding signal (z-score),[32],-0.259
same,glycan array binding signal (z-score),[33],-0.214
same,glycan array binding signal (z-score),[34],-0.028
same,glycan array binding signal (z-score),[35],0.005
same,glycan array binding signal (z-score),[36],-0.178
